Results on ten compounds are retold here after PubChem BioAssay.

Assay [1] is described as follows: inhibitors of TNFa-induced NFkB p65 translocation, primary screen, imaging, HUVEC, MLSMR starter and 10KST1 sets (AID 438;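 active = inhibition above 20% together with a positive visual image hit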;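 note: compound added about 3h40 before a 20 min TNFalpha stimulation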;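 for inhibition: signal is the nuclear over cytoplasmic p65 intensity ratio per well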). The settings on record: HUVEC TNFa-induced p65 nuclear translocation; cell count: measured here: nuclei count (cytotoxicity indicator), at 2.08 µM; inhibition: at 2 µM, stronger effect = higher value, 0% TNFa-plus-vehicle, 100% no-TNFa wells.
Assay [2] can be described thus: reduction of polyQ htt aggregates in cells – imaging, exon1htt(103Q)mCFP cells, high-content imaging, primary screen (AID 483;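 active = visual image review flags a hit and inhibition of aggregation exceeds 20%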;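 note: compound exposure lasted 3 days before fixation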;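 for nuclei count: percent of the per-plate median nuclei count of sample wells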). Particulars: exon1htt(103Q)mCFP cell line, aggregate imaging, at 2 µM; inhibition of aggregation: stronger effect = higher value; nuclei count: measured here: cell count, toxicity.
Assay [3] in a line: endothelial E-selectin expression blockers – imaging, HUVEC, immunofluorescence, MLSMR starter and 10KST1 sets, primary screen (AID 487;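 active = visually confirmed hit in the image check and inhibition above 20%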;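 for inhibition: signal is fraction of cell area covered by stained E-selectin grains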;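 for nuclei count: 100% = median nuclei count of all wells on the same plate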). The settings on record: HUVEC TNFalpha-induced E-selectin immunofluorescence imaging, at 2 µM; inhibition: stronger effect = higher value; nuclei count: measured here: cell number, toxicity.
The nature of assay [4]: Primary imaging screen for DUSP6 inhibitors that restore phospho-Erk in transfected HeLa cells, chemical complementation (AID 609).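 For inhibition: phospho-Erk level distribution per well compared with pooled transfected vehicle control wells.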 The settings on record: HeLa MKP-3 transfected, phospho-Erk imaging KS statistic, at 10 µM, cells stimulated with TPA for 15 min.
Assay [5] deals with Dual specificity protein phosphatase 6 (Homo sapiens) (UniProt Q16828). Described as above. Particulars: HeLa MKP-3 transfected, phospho-Erk imaging KS statistic; at 10 µM; stronger effect = higher value; cells stimulated with TPA for 15 min.
Assay [6] addresses Voltage-gated potassium channel subunit beta-2 (Rattus norvegicus) (UniProt P62483). In words: inhibitors of rat Kvbeta2 reductase activity – biochemical, NADPH fluorescence, primary screen (AID 622;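 active = fluorescence slope higher than the sample average by over 3 SD, cut at about -0.22 in these data, passing the limit was not always enough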;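 note: slope of raw intensity against log time taken from 70 to 1610 s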). Particulars: recombinant KvBeta, 4-cyanobenzaldehyde reduction, at 10 µM, stronger effect = higher value.
Assay [7] has the same target. In words: enhancers of rat Kvbeta2 NADPH turnover – biochemical, NADPH fluorescence, primary screen (AID 623;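 active = NADPH fluorescence slope more negative than the mean of all samples by about 3 SD, 99.7% confidence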;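 note: fluorescence intensity change per second fitted from 20 to 320 s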). The settings on record: Recombinant KvBeta, NADPH fluorescence decrease slope, 10 min; at 10 µM; stronger effect = lower value.
Assay [8] deals with Alpha-2C adrenergic receptor (Homo sapiens) (UniProt P18825). In words: compounds altering alpha2C-coupled GIRK flux – cell-based, HEK293 alpha2C/GIRK1/2, thallium flux, primary screen (AID 624;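 active = fluorescence slope after compound addition differing from the mean of all screened samples at 99.7% confidence, in either direction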;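 note: slope of fluorescence ratio to pre-addition baseline per second over 15 to 24 s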). Particulars: thallium flux BTC fluorescence, at 10 µM, actives lie on both sides.
Assay [9] can be described thus: inhibitors of larval lipid processing in zebrafish, primary screen, whole organism, PED6 fluorescence, gall bladder and intestine (AID 686;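 active = a full or partial loss of lipid-probe fluorescence in the fish gall bladder, intestine or both, judged by eye; inactive = no fluorescence loss, or compound toxic to the fish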;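 note: larvae 5 to 7 days old with five fish per well; signal comes from phospholipase A2 cleavage of quenched PED6 carried via bile; overnight exposure to compound and PED6 before scoring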). Particulars: Zebrafish larvae PED6 lipid processing, fluorescence scoring; screened at 20 µM (by protocol).
Assay [10] is described as follows: loss of swimming-algae plug formation – whole organism, Chlamydomonas reinhardtii, WT vs cilia-less mutant, absorbance, 96-well, primary screen (AID 463189;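 active = inhibition at or above 50% relative to wild type and mutant plate controls; inactive = inhibition below 50%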;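 note: 0% = wild type cc124 cells in DMSO and 100% = ciliumless bld1 mutant cells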). The settings on record: Chlamydomonas reinhardtii gravitaxis, OD600 absorbance, 2 days; at 10 µM; stronger effect = higher value.
Assay [11] can be described thus: blockers of RIG-like receptor reporter activation – cell-based, Sendai virus stimulus, luciferase, 10K MLSCN set, TLR/RLR signaling modifier project, primary screen (AID 602276;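 active = inhibition at or above 50% at 10 µM; inactive = inhibition below 50%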;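 note: firefly luciferase from ISG56 promoter only with Renilla not read in this screen; 0% = Sendai virus plus DMSO and 100% = medium plus DMSO without virus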). Particulars: HEK293 RL24 IRF3 luciferase reporter, at 10 µM, stronger effect = higher value.
The nature of assay [12]: TLR3 IRF3 reporter activation blockers – cell-based, poly I:C stimulus, luciferase, 10K MLSCN set, primary screen (AID 602277;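 active = inhibition of the reporter signal at or above 50%; inactive = inhibition below 50%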). Particulars: HEK293-TLR3 RL24 IRF3 luciferase reporter, at 10 µM, stronger effect = higher value.
Where [13] appears, read: measured here: cell density z-score.
[14] abbreviates: measured here: nuclear c-Myc green intensity z-score.
[15] abbreviates: measured here: nuclear pErk red intensity z-score, stronger effect = higher value.

The source made the active and inactive calls.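 Rule for the calls, unless noted: active = compounds giving at least 50% inhibition in the cell-based MKP-3 phosphatase rescue imaging test; inactive = the rest.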

Sequence of Dual specificity protein phosphatase 6 (Homo sapiens) (Q16828 whole entry, looked up): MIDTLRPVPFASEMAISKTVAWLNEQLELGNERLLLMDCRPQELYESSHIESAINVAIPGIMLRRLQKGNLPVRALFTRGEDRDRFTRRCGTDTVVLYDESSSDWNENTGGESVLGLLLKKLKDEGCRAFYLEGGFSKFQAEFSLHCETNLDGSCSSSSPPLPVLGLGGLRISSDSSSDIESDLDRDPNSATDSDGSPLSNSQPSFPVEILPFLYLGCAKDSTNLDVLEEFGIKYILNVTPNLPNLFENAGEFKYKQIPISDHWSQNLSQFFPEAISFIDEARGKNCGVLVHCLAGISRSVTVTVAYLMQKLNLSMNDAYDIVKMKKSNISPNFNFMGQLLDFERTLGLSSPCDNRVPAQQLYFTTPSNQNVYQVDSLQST
Sequence of Voltage-gated potassium channel subunit beta-2 (Rattus norvegicus) (P62483 whole entry, looked up): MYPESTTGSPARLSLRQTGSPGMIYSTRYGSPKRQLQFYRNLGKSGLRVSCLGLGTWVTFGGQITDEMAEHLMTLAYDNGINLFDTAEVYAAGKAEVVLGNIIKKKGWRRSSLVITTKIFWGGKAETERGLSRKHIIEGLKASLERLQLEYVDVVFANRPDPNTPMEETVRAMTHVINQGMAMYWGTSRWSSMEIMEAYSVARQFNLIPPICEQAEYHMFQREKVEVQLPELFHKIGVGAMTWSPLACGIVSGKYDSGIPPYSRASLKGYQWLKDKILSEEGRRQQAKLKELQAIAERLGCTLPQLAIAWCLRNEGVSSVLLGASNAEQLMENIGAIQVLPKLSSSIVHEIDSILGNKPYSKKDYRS
Sequence of Alpha-2C adrenergic receptor (Homo sapiens) (P18825 whole entry, looked up): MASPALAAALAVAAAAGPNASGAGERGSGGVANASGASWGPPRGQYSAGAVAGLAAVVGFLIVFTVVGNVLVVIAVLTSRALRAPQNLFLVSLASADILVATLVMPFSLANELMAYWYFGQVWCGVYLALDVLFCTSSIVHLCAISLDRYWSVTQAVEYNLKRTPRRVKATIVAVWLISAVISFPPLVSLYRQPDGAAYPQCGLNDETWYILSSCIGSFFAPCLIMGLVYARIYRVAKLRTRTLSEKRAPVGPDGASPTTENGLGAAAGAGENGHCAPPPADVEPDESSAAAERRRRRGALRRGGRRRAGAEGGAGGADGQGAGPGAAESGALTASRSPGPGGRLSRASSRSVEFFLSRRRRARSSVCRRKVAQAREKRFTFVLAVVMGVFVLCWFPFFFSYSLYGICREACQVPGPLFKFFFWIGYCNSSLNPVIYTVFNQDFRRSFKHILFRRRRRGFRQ

For orientation: inhibition means the drop in the measured response relative to a control, in per cent. For `CC(C)OC(=O)C(CC(=O)O)NCc1ccccc1` (stereo not given), the cell count in assay [1] was 518. The inhibition was -2% (inactive) in [1]; -117% (inactive) in [3]; 1.75% (inactive) in [5]; -6.73% (inactive) in assay [10]; 14.9% (inactive) in [11]; 20.3% (inactive) in assay [12]. The inhibition of aggregation in assay [2] is 15% (inactive). The figures for the nuclei count in [2] and in assay [3] were 65.3% and 118%, respectively. Further, the z-score in assay [4] (setting [13]) was 0.414; in [4] (setting [14]), 0.989; in [4] (setting [15]) it was 0.212. Moreover, the fluorescence slope in [6] was -0.296 (inactive). The NADPH fluorescence slope in assay [7] was 2.8e-05 (inactive). Besides, the slope in assay [8] is 0.00502 (inactive). Also, in [9], the call was inactive.

`CCOC(=O)c1c(C(F)(F)C(F)(F)C(F)(F)C(F)(F)F)n[nH]c1C`: in [1], the cell count turned out to be 532. The inhibition in [1] was -3.7% (inactive); in assay [3] it was -78.6% (inactive); in [5], 11.3% (inactive); in assay [10], 17.6% (inactive); in assay [11], 17.2% (inactive); in [12] it was 24.6% (inactive). For the same compound, the inhibition of aggregation in assay [2] is 10.3% (inactive). For the same compound, the figures for the nuclei count in assay [2] and in assay [3] were 97.3% and 128%, respectively. The z-score in assay [4] (setting [13]) was -0.312; in assay [4] (setting [14]), 0.0825; in assay [4] (setting [15]), -0.449. For the same compound, the fluorescence slope in [6] is -0.521 (inactive). In [7], the NADPH fluorescence slope is -9.8e-05 (inactive). Also, in assay [8], the slope is 0.00424 (inactive). Further, in assay [9], the result was inactive.

Turning to `CC[C@]1(O)CC2CN(CCc3c([nH]c4ccccc34)[C@@](C(=O)OC)(c3cc4c(cc3OC)N(C=O)[C@H]3[C@@](O)(C(=O)OC)[C@H](OC(C)=O)[C@]5(CC)C=CCN6CC[C@]43[C@@H]65)C2)C1` (stereo not given in full), in [1], the cell count was 496. Besides, the inhibition in assay [1] is 31.7% (active); in assay [3] it was -122% (inactive); in [5], 27.9% (inactive); in [10], -2.94% (inactive); in [11] it was 32.7% (inactive); in assay [12], 85.7% (active). Also, in assay [2], the inhibition of aggregation was -69.9% (inactive). Also, the nuclei count in assay [2] came out at 1.5%; in assay [3] it was 76.8%. Further, the z-score in [4] (setting [13]) was 0.276; in [4] (setting [14]), -0.499; in [4] (setting [15]), 1.19. Moreover, in assay [6], the fluorescence slope was -0.439 (inactive). Moreover, in assay [7], the NADPH fluorescence slope was -3.8e-07 (inactive). For the same compound, the slope in assay [8] was 0.00563 (inactive). In addition, the compound was called inactive in [9].

Consider `CCOC(=O)C1CCN(c2nc3ccccc3nc2C(C#N)C(=O)OCCOC)CC1` (stereo not given), for which the cell count in assay [1] was 436. In addition, the inhibition in assay [1] is -5.7% (inactive); in assay [3], -67.9% (inactive); in assay [5], -11.5% (inactive); in [10], -22.9% (inactive); in assay [11] it was 13.3% (inactive); in assay [12], 3.22% (inactive). In assay [2], the inhibition of aggregation is 12.8% (inactive). In addition, the nuclei count in assay [2] was 81%; in assay [3] it was 120%. Also, the z-score in [4] (setting [13]) was 0.586; in assay [4] (setting [14]), 0.396; in assay [4] (setting [15]), 0.0352. Besides, the fluorescence slope in assay [6] is -0.529 (inactive). Further, in [7], the NADPH fluorescence slope was 2.1e-06 (inactive). In [8], the slope is 0.00561 (inactive). For the same compound, the result in [9] was inactive.

`Cc1cc(-c2ccc(F)cc2)nc2cc(C(N)=O)nn12`: the cell count in [1] amounted to 567. Further, the inhibition was -4% (inactive) in assay [1]; 14.3% (inactive) in assay [3]; 5.57% (inactive) in [5]; 13.5% (inactive) in assay [10]; -10.5% (inactive) in [11]; -21.7% (inactive) in [12]. Besides, the inhibition of aggregation in assay [2] is 8.1% (inactive). In addition, the nuclei count was found to be 99.3% in assay [2] and 117% in assay [3]. The z-score in assay [4] (setting [13]) was -0.951; in assay [4] (setting [14]) it was 0.396; in [4] (setting [15]), -0.666. In [6], the fluorescence slope was -0.377 (inactive). Also, the NADPH fluorescence slope in assay [7] was -0.000109 (inactive). The slope in assay [8] is 0.00367 (inactive). Besides, the result in [9] was inactive.

Consider `CCC(=O)N[C@@H]1CC(C(C)(C)NC(=O)CC)CC=C1C` (stereo not given in full), for which the cell count in [1] was 537. The inhibition in [1] was -16.4% (inactive); in assay [3], -21.9% (inactive); in [5], -6.06% (inactive); in assay [10] it was 6.4% (inactive); in assay [11], 18.2% (inactive); in assay [12], 18.8% (inactive). Besides, the inhibition of aggregation in [2] was -10.9% (inactive). In addition, the nuclei count in assay [2] worked out at 110%; in assay [3] it was 137%. For the same compound, the z-score in assay [4] (setting [13]) is -0.93; in assay [4] (setting [14]) it was 0.526; in assay [4] (setting [15]), -0.616. Moreover, in assay [6], the fluorescence slope is -0.349 (inactive). The NADPH fluorescence slope in assay [7] is -1e-06 (inactive). Also, in [8], the slope was 0.00698 (inactive). In addition, the compound was classed as inactive in [9].

For the compound `CC(C)(S)[C@@H](N)C(=O)O`, in assay [1], the cell count was 657. Also, the inhibition was -4.4% (inactive) in assay [1]; -120% (inactive) in assay [3]; 3.45% (inactive) in assay [5]; -3.9% (inactive) in assay [10]; 22.7% (inactive) in [11]; 43.2% (inactive) in [12]. Also, the inhibition of aggregation in assay [2] is -5.6% (inactive). Moreover, the values for the nuclei count in assay [2] and in assay [3] were 105% and 138%, respectively. In addition, the values for the z-score in assay [4] (setting [13]), in assay [4] (setting [14]) and in assay [4] (setting [15]) were 1.21, -0.53 and -0.44, respectively. Besides, the fluorescence slope in assay [6] was -0.482 (inactive). The NADPH fluorescence slope in [7] was -4.6e-05 (inactive). Further, the slope in assay [8] is 0.00423 (inactive). Besides, the result in assay [9] was inactive.

For the compound `CCC(C)n1ncn(-c2ccc(N3CCN(c4ccc(OCC5COC(Cn6cncn6)(c6ccc(Cl)cc6Cl)O5)cc4)CC3)cc2)c1=O` (stereo not given), in [1], the cell count came out at 587. Moreover, the inhibition was 3.2% (inactive) in assay [1]; -162% (inactive) in assay [3]; 1.38% (inactive) in assay [5]; 5.29% (inactive) in [10]; 33.8% (inactive) in assay [11]; 4.61% (inactive) in assay [12]. Further, in [2], the inhibition of aggregation is -63.7% (inactive). Besides, the nuclei count came to 140% in assay [2] and 121% in assay [3]. The z-score in assay [4] (setting [13]) was 0.653; in assay [4] (setting [14]) it was -0.579; in [4] (setting [15]), -0.684. Further, the fluorescence slope in assay [6] was -0.456 (inactive). For the same compound, the NADPH fluorescence slope in [7] is -5.2e-05 (inactive). Besides, in assay [8], the slope was 0.00423 (inactive). For the same compound, in assay [9], the outcome was inactive.

Turning to `C[C@H]1C[C@@H]2[C@H]([C@@H](O)C[C@@]3(C)[C@H]2CC[C@]3(O)C(=O)CO)[C@@]2(C)C=CC(=O)C=C12`, in [1], the cell count was 665. Moreover, the inhibition was -3.7% (inactive) in assay [1]; -77.5% (inactive) in assay [3]; 7.39% (inactive) in [5]; 7.13% (inactive) in [10]; 11.3% (inactive) in assay [11]; 36.5% (inactive) in assay [12]. Further, the inhibition of aggregation in assay [2] is 10.3% (inactive). In addition, the nuclei count worked out at 101% in assay [2] and 120% in assay [3]. Also, the z-score in assay [4] (setting [13]) amounted to 1.04; in assay [4] (setting [14]) it was 0.95; in assay [4] (setting [15]), 0.348. Further, the fluorescence slope in [6] was -0.512 (inactive). For the same compound, in assay [7], the NADPH fluorescence slope is -7.2e-05 (inactive). For the same compound, in assay [8], the slope is 0.00539 (inactive). In assay [9], the compound was called inactive.

With `O=C(NO)c1ccccc1O`, in assay [1], the cell count was found to be 594. The inhibition in [1] was 1.9% (inactive); in [3] it was -35.8% (inactive); in [5], 5.79% (inactive); in assay [10], -11.3% (inactive); in assay [11] it was 5.89% (inactive); in assay [12], 19.5% (inactive). Further, in [2], the inhibition of aggregation is -2.3% (inactive). For the same compound, the nuclei count in [2] is 103%; in assay [3], 102%. Further, the z-score was -0.325 in [4] (setting [13]), -0.0884 in [4] (setting [14]) and -1.2 in [4] (setting [15]). The fluorescence slope in assay [6] is -0.458 (inactive). Also, the NADPH fluorescence slope in assay [7] was -2.4e-05 (inactive). Besides, in assay [8], the slope is 0.00615 (inactive). Besides, the result in [9] was inactive.
